{"source": "PubChem BioAssay (NCI)", "note": "This is part of a sample that, as a whole, favours compounds with a hit. Of some 83,000 tested, about 20% had one in any assay.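 Percent growth is the endpoint: 0 to 100 indicates growth inhibition (40 means 60% inhibition), 0 means no net growth, and negative values indicate cell death.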 Unmarked numbers belong to inactive results. Calls of active or inactive are those of the source. How the source made its calls: active means growth percent below 10; inactive means the rest."}
{"test_system": "SK-OV-3 ovarian", "test": "NCI-60 one-dose screen, 48 h (100 = growth as untreated, 0 = no growth, -100 = all killed)", "details": "10 µM unless noted"}
{"smiles": "Fc1cccc(CNc2nc(SCCN3CCOCC3)nc3c2cnn3CC(Cl)c2ccc(Br)cc2)c1", "note": "(stereo not drawn)", "growth": "51.3%"}
{"smiles": "O=C(Nc1nc2ccc([N+](=O)[O-])cc2s1)Nc1ccc(Cl)cc1Cl", "growth": "4.05% (active)"}
{"smiles": "Nc1nnc(CS(=O)(=O)c2ccccc2)s1", "growth": "104%"}
{"smiles": "CCCCCCCCc1ccc(C(=O)Nc2ccc(C)cc2C(=O)O)cc1", "growth": "100%"}
{"smiles": "COc1ccc2c(c1)c(-c1cc(N)n3nc(-c4c[nH]c5ccccc45)cc3n1)cn2C", "growth": "-55.6% (active)"}
{"smiles": "Clc1ccc(CNc2nc(SCCN3CCOCC3)nc3c2cnn3CC(Cl)c2ccc(Br)cc2)cc1", "note": "(stereo not drawn)", "growth": "62.5%"}
{"smiles": "CCC(=O)c1cc(C(=O)OC)c2ccc3c4ccccc4ccc3n12", "growth": "122%"}
{"smiles": "Nc1cc(-c2c[nH]c3ccc(Cl)cc23)nc2cc(-c3c[nH]c4ccccc34)nn12", "growth": "5.29% (active)"}
{"smiles": "CCCCNc1ccc2c3c(cccc13)C(=O)N(NCC(O)COc1ccc3c(C)cc(=O)oc3c1)C2=O", "note": "(stereo not drawn)", "growth": "99.4%"}
{"smiles": "O=C(OCCOCCO)N(c1cccc(Br)c1)c1nc(SCCN2CCOCC2)nc2c1cnn2CC(Cl)c1ccc(Br)cc1", "note": "(stereo not drawn)", "growth": "25.3%"}
{"smiles": "CCN1C(=O)N(CC)C2NNC(Sc3c(C(=O)O)c4ccccc4n(CC(C)C)c3=O)=NC21", "note": "(stereo not drawn)", "growth": "40.6%"}
{"smiles": "CCN1C(=O)N(CC)C2NNC(Sc3c(C(=O)O)c4ccccc4n(CCC(C)C)c3=O)=NC21", "note": "(stereo not drawn)", "growth": "35.8%"}
{"smiles": "COc1ccc(C(=O)c2cc(C(C)=O)c3c(C)cc(C)cn23)cc1", "growth": "29.1%"}
{"smiles": "O=C(N/N=C/c1ccc(Cl)cc1)c1ccc(OCc2nc3ccc(Cl)cc3[nH]2)cc1", "growth": "14.5%"}
{"smiles": "COC(=O)c1cc(C(=O)C(Br)Br)n2c1ccc1c3ccccc3ccc12", "growth": "75.4%"}
{"smiles": "O=C(Nc1nc2ccccc2s1)Nc1ccccc1Cl", "growth": "49.2%"}
{"smiles": "Oc1ccc(Cl)c(Nc2ncnc3c2cnn3CC(Cl)c2ccc(Br)cc2)c1", "note": "(stereo not drawn)", "growth": "49.2%"}
{"smiles": "ClC(Cn1ncc2c(Nc3cccc(Br)c3)nc(SCCN3CCOCC3)nc21)c1ccc(Br)cc1", "note": "(stereo not drawn)", "growth": "19.4%"}
{"smiles": "Nc1cc(-c2c[nH]c3ccc(F)cc23)nc2cc(-c3c[nH]c4ccccc34)nn12", "growth": "18.5%"}
{"smiles": "O=C1Nc2cc(-c3ccc(NS(=O)(=O)c4ccc(F)c(Cl)c4)cc3)ccc2/C1=C/c1ccc[nH]1", "growth": "39.6%"}
{"smiles": "O=C1CCC(N2C(=O)c3cccc(NCCOCCOCCOCCC(=O)NCCCC(=O)NC(c4ccc5c(c4)OCO5)c4cc(Cl)c5cccnc5c4O)c3C2=O)C(=O)C1", "note": "(stereo not drawn)", "growth": "51.1%"}
{"smiles": "Cn1cc(-c2cc3nc(-c4c[nH]c5ccccc45)cc(N)n3n2)c2ccccc21", "growth": "43.2%"}
{"smiles": "CN1C(=O)C(O)(CC(=O)c2cc3ccccc3oc2=O)c2ccccc21", "note": "(stereo not drawn)", "growth": "94.9%"}
{"smiles": "COc1ccc(Nc2nnc(-c3c[nH]c4ccccc34)o2)cc1", "growth": "74.2%"}
{"smiles": "Cc1cccc(C)c1Nc1nnc(-c2c[nH]c3ccccc23)o1", "growth": "76.9%"}
{"smiles": "Cc1ccc(O)cc1Nc1nc(SCCN2CCOCC2)nc2c1cnn2CC(Cl)c1ccc(Br)cc1", "note": "(stereo not drawn)", "growth": "43.9%"}
{"smiles": "Fc1ccccc1CNc1nc(SCCN2CCOCC2)nc2c1cnn2CC(Cl)c1ccc(Br)cc1", "note": "(stereo not drawn)", "growth": "58.3%"}
{"smiles": "COC(=O)c1cc(C(=O)CBr)n2c1ccc1c3ccccc3ccc12", "growth": "62%"}
{"smiles": "Oc1ccc(F)c(Nc2nc(SCCN3CCOCC3)nc3c2cnn3CC(Cl)c2ccc(Br)cc2)c1", "note": "(stereo not drawn)", "growth": "64.2%"}
{"smiles": "COC(=O)c1c(C(=O)OC)c2ccc3c4ccccc4ccc3n2c1C(=O)C(C)Br", "note": "(stereo not drawn)", "growth": "81.9%"}
{"smiles": "Cc1nn(-c2ccccc2)c2nc(C)n(C(=O)N/N=C/c3cccc([N+](=O)[O-])c3)c(=O)c12", "growth": "106%"}
{"smiles": "COc1c2c(c(Br)c3c1C(CCc1ccccc1)N(C)CC3)OCO2", "note": "(stereo not drawn)", "growth": "76.8%"}
{"smiles": "COc1ccc2[nH]cc(-c3cc(N)n4nc(-c5c[nH]c6ccccc56)cc4n3)c2c1", "growth": "3.49% (active)"}
{"smiles": "CC(C)(C)C(=O)C1CC(C#N)=C2C=Cc3c(ccc4ccccc34)N21", "note": "(stereo not drawn)", "growth": "75%"}
{"smiles": "Oc1ccc(Cl)c(Nc2nc(SCCN3CCOCC3)nc3c2cnn3CC(Cl)c2ccc(Br)cc2)c1", "note": "(stereo not drawn)", "growth": "65.8%"}
{"smiles": "Fc1ccc(F)c(CNc2nc(SCCN3CCOCC3)nc3c2cnn3CC(Cl)c2ccc(Br)cc2)c1", "note": "(stereo not drawn)", "growth": "47%"}
{"smiles": "CN1CCN(C(=O)Oc2cc3c(c4ccccc24)[C@H](CCl)CN3C(=O)c2cc3cc(OCCCN4CCC4)ccc3[nH]2)[C@H]2CSSC[C@H]21", "growth": "-16.5% (active)"}
{"smiles": "Nc1nc(-c2ccccc2)c(N=Nc2ccc(Cl)cc2Cl)s1", "growth": "7.41% (active)"}
